# From PubChem BioAssay AID1671202 (University of Kansas High Throughput Screening Laboratory, 2021)
# “And” between values parts separate entries of the source, which are not always exact repeats. Identical values can stand only once. Among all 190,000 compounds or so, about 6,900 (3.6%) were called active. The sample holds actives, similar compounds and a random draw of the others, so the mix is not that of the screen. Unmarked numbers belong to inactive results. Cut-off read from the data, not from the text of the source: active = inhibition above about 50%; inactive = the rest.
# Biological target: Huntingtin (Homo sapiens) (UniProt P42858)
# Assay: mutant huntingtin-calmodulin interaction inhibitors – biochemical, AlphaScreen, primary screen (AID 1671202);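 note: 0% = both proteins with DMSO and 100% = one protein alone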
# Settings: AlphaScreen His-mHTT/GST-CaM binding, luminescence; at 15 µM, active compounds read high
# Sequence of Huntingtin (Homo sapiens) (P42858 whole entry, looked up, stated change not applied): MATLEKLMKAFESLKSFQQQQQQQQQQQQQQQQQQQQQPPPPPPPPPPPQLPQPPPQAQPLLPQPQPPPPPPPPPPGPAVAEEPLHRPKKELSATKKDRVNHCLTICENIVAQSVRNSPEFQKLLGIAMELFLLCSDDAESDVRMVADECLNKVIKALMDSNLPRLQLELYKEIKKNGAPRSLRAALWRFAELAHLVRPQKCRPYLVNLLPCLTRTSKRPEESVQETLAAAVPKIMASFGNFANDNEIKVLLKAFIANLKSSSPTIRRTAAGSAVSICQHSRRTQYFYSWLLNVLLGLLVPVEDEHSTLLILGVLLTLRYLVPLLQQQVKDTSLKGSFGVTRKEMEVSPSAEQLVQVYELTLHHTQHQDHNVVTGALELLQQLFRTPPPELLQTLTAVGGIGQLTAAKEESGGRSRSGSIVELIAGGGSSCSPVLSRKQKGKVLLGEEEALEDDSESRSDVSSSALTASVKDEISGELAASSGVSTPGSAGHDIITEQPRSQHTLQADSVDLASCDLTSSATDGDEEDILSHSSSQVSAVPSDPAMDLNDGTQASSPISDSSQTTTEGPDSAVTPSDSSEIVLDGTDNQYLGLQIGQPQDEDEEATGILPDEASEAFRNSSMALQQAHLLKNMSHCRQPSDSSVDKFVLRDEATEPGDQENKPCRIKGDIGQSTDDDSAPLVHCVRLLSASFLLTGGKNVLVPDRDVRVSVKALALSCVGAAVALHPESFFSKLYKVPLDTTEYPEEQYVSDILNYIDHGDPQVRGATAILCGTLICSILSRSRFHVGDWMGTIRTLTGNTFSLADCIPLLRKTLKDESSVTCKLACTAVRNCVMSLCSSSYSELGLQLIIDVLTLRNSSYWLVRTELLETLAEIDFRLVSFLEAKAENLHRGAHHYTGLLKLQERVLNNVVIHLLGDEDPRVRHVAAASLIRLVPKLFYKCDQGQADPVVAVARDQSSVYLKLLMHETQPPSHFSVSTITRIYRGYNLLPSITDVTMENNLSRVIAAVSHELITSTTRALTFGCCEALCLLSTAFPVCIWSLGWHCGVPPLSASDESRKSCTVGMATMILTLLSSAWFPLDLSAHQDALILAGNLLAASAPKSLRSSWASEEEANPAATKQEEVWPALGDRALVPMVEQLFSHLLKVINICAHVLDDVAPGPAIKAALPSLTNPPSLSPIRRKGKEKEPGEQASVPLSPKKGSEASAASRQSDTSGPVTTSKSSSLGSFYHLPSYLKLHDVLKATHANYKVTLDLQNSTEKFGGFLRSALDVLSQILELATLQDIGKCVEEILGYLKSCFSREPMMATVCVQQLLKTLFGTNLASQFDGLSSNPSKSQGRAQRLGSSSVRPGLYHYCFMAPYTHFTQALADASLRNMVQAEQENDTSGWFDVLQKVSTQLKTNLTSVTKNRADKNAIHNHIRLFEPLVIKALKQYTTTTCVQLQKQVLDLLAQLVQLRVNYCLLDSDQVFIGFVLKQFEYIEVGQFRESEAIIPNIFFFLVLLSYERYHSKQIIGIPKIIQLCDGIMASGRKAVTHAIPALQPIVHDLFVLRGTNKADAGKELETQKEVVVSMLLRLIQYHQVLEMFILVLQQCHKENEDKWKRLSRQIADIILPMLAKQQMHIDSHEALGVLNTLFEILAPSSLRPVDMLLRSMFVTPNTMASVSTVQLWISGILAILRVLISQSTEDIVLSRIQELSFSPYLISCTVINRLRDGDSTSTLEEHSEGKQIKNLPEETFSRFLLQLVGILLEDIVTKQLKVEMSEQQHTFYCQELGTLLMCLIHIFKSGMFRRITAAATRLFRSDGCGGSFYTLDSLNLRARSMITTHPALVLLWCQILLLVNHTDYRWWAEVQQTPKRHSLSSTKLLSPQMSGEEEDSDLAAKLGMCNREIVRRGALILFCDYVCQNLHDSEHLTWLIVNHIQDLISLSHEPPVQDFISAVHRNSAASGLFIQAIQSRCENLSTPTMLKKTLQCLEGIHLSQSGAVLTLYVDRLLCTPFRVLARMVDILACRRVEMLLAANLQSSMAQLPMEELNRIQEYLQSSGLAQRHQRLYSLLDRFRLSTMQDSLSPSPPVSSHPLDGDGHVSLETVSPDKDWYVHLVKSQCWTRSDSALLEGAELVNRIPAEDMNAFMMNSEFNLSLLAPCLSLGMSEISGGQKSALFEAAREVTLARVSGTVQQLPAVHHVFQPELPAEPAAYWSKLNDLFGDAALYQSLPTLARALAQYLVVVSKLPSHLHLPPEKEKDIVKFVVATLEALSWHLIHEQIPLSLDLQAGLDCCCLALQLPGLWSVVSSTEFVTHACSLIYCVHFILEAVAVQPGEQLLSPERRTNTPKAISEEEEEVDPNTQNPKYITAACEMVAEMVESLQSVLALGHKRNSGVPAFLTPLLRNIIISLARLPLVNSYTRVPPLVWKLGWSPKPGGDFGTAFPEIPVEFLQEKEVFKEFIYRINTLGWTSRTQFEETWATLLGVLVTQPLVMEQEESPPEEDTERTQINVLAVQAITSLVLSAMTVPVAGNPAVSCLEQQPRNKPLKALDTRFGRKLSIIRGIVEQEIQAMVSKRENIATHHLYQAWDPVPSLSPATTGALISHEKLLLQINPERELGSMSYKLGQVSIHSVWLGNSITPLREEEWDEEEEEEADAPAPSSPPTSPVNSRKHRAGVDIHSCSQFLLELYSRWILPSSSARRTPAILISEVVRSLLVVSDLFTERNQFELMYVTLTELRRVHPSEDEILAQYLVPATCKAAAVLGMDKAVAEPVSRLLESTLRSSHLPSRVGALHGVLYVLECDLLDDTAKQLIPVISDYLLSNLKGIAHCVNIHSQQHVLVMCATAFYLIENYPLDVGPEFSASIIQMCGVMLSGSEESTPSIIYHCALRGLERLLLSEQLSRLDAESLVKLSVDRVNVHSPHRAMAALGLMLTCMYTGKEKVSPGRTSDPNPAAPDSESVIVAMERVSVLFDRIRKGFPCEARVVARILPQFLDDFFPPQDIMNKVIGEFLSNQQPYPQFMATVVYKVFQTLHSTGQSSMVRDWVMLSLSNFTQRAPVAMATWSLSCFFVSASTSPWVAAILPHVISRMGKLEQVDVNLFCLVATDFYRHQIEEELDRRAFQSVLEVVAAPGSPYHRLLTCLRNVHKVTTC
row,SMILES,inhibition
1,CCn1cc2c3c(cccc31)CN(C(=O)Nc1ccc(C)cc1C)CC2,26.9%
2,COc1ccc(S(=O)(=O)NCCC2CCN(C(=O)c3ccccc3)CC2)cc1OC,30.3%
3,CC(C)C1(CCN(Cc2ccc3c(c2)OCO3)C(=O)c2ccco2)CCOC(C)(C)C1 (stereo unspecified),-2.26%
4,CCOCCCNC(=O)N1CCc2cn(C)c3cccc(c23)C1,4.99%
5,COc1ccc(C=C2Oc3cc(OC(=O)c4ccc5c(c4)OCO5)ccc3C2=O)c(OC)c1OC,3.6%
6,COc1cc(C2NC(C(=O)O)CS2)ccc1O (stereo unspecified),-7%
7,O=C(NCC(c1cccs1)N1CCOCC1)C(=O)Nc1ccon1 (stereo unspecified),-10.7%
8,Cc1cc(Br)ccc1NC(=O)C(NS(=O)(=O)c1cccs1)C(C)C (stereo unspecified),-6%
9,O=C(NCc1ccc(F)cc1)C1CCN(c2nccn3nc(-c4ccc(F)cc4)cc23)CC1,4.41%
10,COc1ccc(-c2cc3nc4c(c(=O)n3[nH]2)CN(C(=O)c2ccccc2Cl)CC4)cc1,62.5% (active)
11,CN(C)C(=O)c1cc2c(s1)CCC(C(=O)Nc1ccc(F)cc1F)C2 (stereo unspecified),3.95%
12,COc1ccc(CN2CCc3nc(N4CCCC4)ncc3C2)cc1OC,42.3%
13,O=C(NCc1ccc(Cl)cc1)C1CCN(c2nccn3nc(-c4ccccc4)cc23)CC1,52% (active)
14,CCOc1ccc(C2CC(c3ccccc3Cl)n3nc(N)nc3N2)cc1 (stereo unspecified),36.1%
15,Clc1ccc2[nH]c3c(c2c1)CCCC3NCCOc1ccccc1 (stereo unspecified),100% (active)
16,Cn1nc(C(=O)NCc2ccccc2)c2c1CCN(C(=O)c1cccc(F)c1)C2,64.8% (active)
17,Cc1ccc(NC(=O)c2ccc(Cl)c(Cl)c2)nc1,-13.9% and -7%
18,CC1(C)CC(=O)c2sc(NC(=O)C(C)(C)Oc3ccc(Cl)cc3)nc2C1,-1%
19,O=C(CC1CCCCC1)N1CCC(COc2ccc(C(=O)N3CCCCC3)cc2)CC1,-1.76%
20,CCCCOc1ccc(NC(=O)N(Cc2ccccn2)Cc2ccco2)cc1,-0.5%
21,CCS(=O)(=O)NCc1nnnn1-c1ccc(F)c(F)c1,-8.6%

row,SMILES,inhibition
1,COc1ccccc1C1=NN(C(=O)CN2CCCCC2)C(c2ccc(C)cc2)C1 (stereo unspecified),8.3%
2,Cc1cc(C(=O)NCc2ccc(C)o2)c2cccc(-c3cccs3)c2n1,-56.5%
3,Cc1ccc(C2Oc3ccccc3C3CC(c4cccs4)=NN32)o1 (stereo unspecified),63% (active)
4,COc1cc(CNc2cc(C)cc(C)c2)c([N+](=O)[O-])cc1OC,75% (active)
5,Cn1cccc1C(=O)N1CC2CC1CC2NS(=O)(=O)c1cccs1 (stereo unspecified),14.1%
6,COCCN=C1Nc2ccccc2NC12CCCN(S(=O)(=O)c1cccc(OC)c1)C2 (stereo unspecified),11.2%
7,Cc1cccc(NC(=O)c2nc(-c3cccc(F)c3)n3c2CCCCC3)n1,43.6%
8,O=C(c1cccs1)N1CCN(C2=NN=C(c3ccccc3)CS2)CC1,86.5% (active)
9,CC(C)Oc1ccccc1OCCNCc1ccco1,-1.4%
10,Cc1nc(-c2ccccc2)sc1C(=O)NCCOc1ccc(-c2cccs2)nn1,6%
11,CCOCCCNC(=O)C1CCCN(c2nccc(C)n2)C1 (stereo unspecified),-8.18%
12,CC1=C(C#N)c2nc(N)c(C#N)c(C)c2/C1=C/c1ccccc1[N+](=O)[O-],16%
13,CC(C)C[C@@H](CO)N1CCN(Cc2ccc(O)cc2)CCC1=O,-0.4%
14,O=C(Nc1ccc([N+](=O)[O-])cc1Br)c1cncc(Br)c1,-1%
15,CCOc1cc(/C=C2\C(=O)NN(c3cccc(Cl)c3)C2=O)ccc1O,8%
16,COc1ccc(N2CCN(CC(O)COc3ccc(C(C)=O)cc3)CC2)cc1 (stereo unspecified),3.7%
17,COc1ccc(N2C(=O)C3CCCN3C2c2ccc(Cl)c(Cl)c2)cc1 (stereo unspecified),68% (active)
18,CN(C)C(=O)C1CCN(c2nc3ccc(-c4cccc(F)c4)nc3s2)CC1,0.2%
19,CN1CCc2cc(C(CNC(=O)C(=O)NCc3ccccc3Cl)N(C)C)ccc21 (stereo unspecified),53.3% (active)
20,CN(C)c1ccc(/C=C/CN2CCN(c3ccccc3F)CC2)cc1,72.5% (active)
21,O=C(c1ccc(F)cc1)N1CCCC1c1ccccc1F (stereo unspecified),-8.08%

row,SMILES,inhibition
1,Cc1cccc(C(=O)N2CCN(c3nc4ccccc4n(CC(C)C)c3=O)CC2)c1,-13.3%
2,CCCc1[nH]nc2c1C1(CCOCC1)C(C#N)=C(N)O2,-0.61%
3,O=C1CC[C@@H]2CC3(C[C@@H]4CCN1[C@H]24)Nc1cc([N+](=O)[O-])ccc1NC3=NC1CCCCC1 (stereo partly specified),57.5% (active)
4,N=C1S/C(=C\c2ccc(N3CCOCC3)cc2)C(=O)N1c1ccccc1Cl,39%
5,COc1ccc(C=CC(=O)NCCN2CCn3cc(OC)c(=O)cc3C2=O)cc1OC,-2.5%
6,CC(C)(C)NC(=O)c1ccc2c(c1)CCN2C(=O)C1CC1,-4.5%
7,CCOc1ccc(Br)c(/C=C2\C(=O)Nc3ccc(Br)cc32)c1,31%
8,Cc1cccc(-n2nc3c(c2NC(=O)c2cccc(Cl)c2)CS(=O)(=O)C3)c1C,16%
9,Cc1ccc(NC(=O)C2CC(=O)N(CCc3c[nH]c4ccc(Cl)cc34)C2)c(C)c1 (stereo unspecified),65% (active)
10,COc1ccc2oc(-c3ccc(NC(=O)c4cccc(Br)c4)cc3)nc2c1,34%
11,O=c1oc2ccc(Br)cc2cc1-c1ccc2c(c1)OCO2,-1%
12,COc1cc(/C=C2/C(=O)N(c3ccc(C(=O)O)cc3)N=C2C)ccc1O,13%
13,O=C1/C(=C/c2ccc([N+](=O)[O-])cc2)C=C(c2ccccc2)N1c1cccc([N+](=O)[O-])c1,28%
14,O=C(CNc1ccccc1-c1nc2ccccc2[nH]c1=O)NC1CCCCCCC1,-7%
15,Cc1cc(C)nc(SCC(=O)c2ccc(Cl)cc2)n1,1.3%
16,COc1cccc(N2CCN(C(=O)c3cccs3)C(C)C2=O)c1 (stereo unspecified),-6.9%
17,O=C(Nc1ccc(F)cc1F)N1CCc2nc[nH]c2C1,-5.8%
18,CC(=O)NCCc1csc(C2CCN(C(=O)C3(c4ccccc4)CC3)CC2)n1,0.81%
19,COc1ccc(-c2coc3c(C)c4oc(=O)c5ccccc5c4cc23)cc1F,2%
